Reference: the supplement of paper PMC8728848
This excerpt belongs to a sample that is enriched for the strongest signals.

Experiments:
Assay in all cases: glycan array binding signal (z-score within array); higher = stronger binding
Conditions in all cases: glycan notation: IUPAC condensed, linker removed
[1] = target: Gal(b1-4)GlcNAc(b1-3)Gal(b1-4)GlcNAc(b1-3)Gal(b1-4)GlcNAc(b1-3)Gal(b1-4)GlcNAc(b1-3)Gal(b1-4)GlcNAc(b1-2)Man(a1-3)[Gal(b1-4)GlcNAc(b1-3)Gal(b1-4)GlcNAc(b1-3)Gal(b1-4)GlcNAc(b1-3)Gal(b1-4)GlcNAc(b1-3)Gal(b1-4)GlcNAc(b1-2)Man(a1-6)]Man(b1-4)GlcNAc(b1-4)GlcNAc
Method in brief: (§1)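 Arrays were curated from the Consortium for Functional Glycomics database, 3228 in total, and kept only where the protein sequence was available. Binding is expressed as a within-array Z-score. This score was averaged across arrays of the same protein sequence at different concentrations or buffers and across linkers, and negative values can be read as non-binding.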

[2] = target: Gal(b1-6)Gal
Method in brief: as §1

[3] = target: Gal6S(b1-4)Glc6S
Method in brief: as §1

[4] = target: GalNAc(b1-3)GalNAc
Method in brief: as §1

[5] = target: GalNAc(b1-4)GlcNAc
Method in brief: as §1

[6] = target: GalNAc(b1-6)GalNAc
Method in brief: as §1

[7] = target: GalNAc3S(b1-4)GlcNAc
Method in brief: as §1

[8] = target: Glc(b1-6)Glc
Method in brief: as §1

[9] = target: GlcA(b1-3)GlcNAc
Method in brief: as §1

[10] = target: GlcNAc(b1-3)Gal
Method in brief: as §1

[11] = target: GlcNAc(b1-3)Gal(b1-4)Glc
Method in brief: as §1

[12] = target: GlcNAc(b1-3)Gal(b1-4)GlcNAc(b1-3)Gal(b1-4)GlcNAc(b1-2)Man(a1-3)[GlcNAc(b1-3)Gal(b1-4)GlcNAc(b1-3)Gal(b1-4)GlcNAc(b1-2)Man(a1-6)]Man(b1-4)GlcNAc(b1-4)GlcNAc
Method in brief: as §1

[13] = target: GlcNAc(b1-3)[GlcNAc(b1-4)][GlcNAc(b1-6)]GlcNAc
Method in brief: as §1

[14] = target: Man(a1-2)Man(a1-6)[Man(a1-3)]Man(a1-6)[Man(a1-2)Man(a1-2)Man(a1-3)]Man
Method in brief: as §1

[15] = target: Man(a1-2)Man(a1-6)[Man(a1-3)]Man(a1-6)[Man(a1-2)Man(a1-2)Man(a1-3)]Man(b1-4)GlcNAc(b1-4)GlcNAc
Method in brief: as §1

[16] = target: Neu5Ac(a2-3)Gal
Method in brief: as §1

[17] = target: Neu5Ac(a2-3)Gal(b1-3)GalNAc(b1-3)Gal(a1-4)Gal(b1-4)Glc
Method in brief: as §1

[18] = target: Neu5Ac(a2-3)Gal(b1-3)GlcNAc(b1-2)Man(a1-3)[GlcNAc(b1-4)][Neu5Ac(a2-3)Gal(b1-3)GlcNAc(b1-2)Man(a1-6)]Man(b1-4)GlcNAc(b1-4)GlcNAc
Method in brief: as §1

[19] = target: Neu5Ac(a2-3)Gal(b1-4)GlcNAc(b1-2)Man(a1-3)[Neu5Ac(a2-3)Gal(b1-4)GlcNAc(b1-2)Man(a1-6)]Man(b1-4)GlcNAc(b1-4)GlcNAc
Method in brief: as §1

[20] = target: Neu5Ac(a2-3)Gal(b1-4)GlcNAc(b1-2)Man(a1-3)[Neu5Ac(a2-3)Gal(b1-4)GlcNAc(b1-2)Man(a1-6)]Man(b1-4)GlcNAc(b1-4)[Fuc(a1-6)]GlcNAc
Method in brief: as §1

[21] = target: Neu5Ac(a2-3)Gal(b1-4)GlcNAc(b1-3)Gal(b1-4)GlcNAc(b1-3)[Neu5Ac(a2-3)Gal(b1-4)GlcNAc(b1-3)Gal(b1-4)GlcNAc(b1-6)]GalNAc
Method in brief: as §1

[22] = target: Neu5Ac(a2-3)Gal(b1-4)GlcNAc(b1-3)Gal(b1-4)GlcNAc(b1-6)[Gal(b1-3)]GalNAc
Method in brief: as §1

[23] = target: Neu5Ac(a2-3)Gal(b1-4)[Fuc(a1-3)]GlcNAc(b1-6)[Gal(b1-3)]GalNAc
Method in brief: as §1

[24] = target: Neu5Ac(a2-3)Gal6S(b1-4)GlcNAc
Method in brief: as §1

[25] = target: Neu5Ac(a2-3)[GalNAc(b1-4)]Gal(b1-4)GlcNAc
Method in brief: as §1

[26] = target: Neu5Ac(a2-6)Gal(b1-4)GlcNAc(b1-2)Man(a1-3)[GlcNAc(b1-2)Man(a1-6)]Man(b1-4)GlcNAc(b1-4)GlcNAc
Method in brief: as §1

[27] = target: Neu5Ac(a2-6)Gal(b1-4)GlcNAc(b1-3)Gal(b1-4)GlcNAc(b1-3)Gal(b1-4)GlcNAc
Method in brief: as §1

[28] = target: Neu5Ac(a2-6)Gal(b1-4)GlcNAc(b1-3)Gal(b1-4)GlcNAc(b1-3)[Neu5Ac(a2-6)Gal(b1-4)GlcNAc(b1-3)Gal(b1-4)GlcNAc(b1-6)]GalNAc
Method in brief: as §1

[29] = target: Neu5Ac(a2-6)Gal(b1-4)GlcNAc6S
Method in brief: as §1

[30] = target: Neu5Ac(a2-6)GalNAc(b1-4)GlcNAc
Method in brief: as §1

[31] = target: Neu5Ac(a2-6)GalNAc(b1-4)GlcNAc6S
Method in brief: as §1

[32] = target: Neu5Ac(a2-8)Neu5Gc(a2-3)Gal(b1-4)GlcNAc
Method in brief: as §1

B1: Clec12b (Mus musculus), Q149M0 (protein)
chain: MSDEVTYATLMLQDSARVRGNQDGNNLRKEGHPAQSSLWRGAALSLMTLCLVLVTGLVTLATMFLQVSNDINSDSEKLSQLQKSIHPQQDNLSESLNSSRKSLTEESLQSQISALLERQEQMATKLCKEFLIHASDHKCNPCPKTWQWYGNSCYYFSINEEKSWSDSRKDCIDKNATLVKIDSTEERDLLQSQLSLTFSFFWLGLSWNSSGRNWLWEDGSFPPPTLFSDKELASFNGSRDCAYFERGNIYASRCSAEIPWICEKTASLVKTEDLD
- glycan array binding signal (z-score) [1]: 0.028
- glycan array binding signal (z-score) [2]: -0.5
- glycan array binding signal (z-score) [3]: 1.24
- glycan array binding signal (z-score) [4]: -0.125
- glycan array binding signal (z-score) [5]: 0.301
- glycan array binding signal (z-score) [6]: 1.14
- glycan array binding signal (z-score) [7]: -0.691
- glycan array binding signal (z-score) [8]: -0.441
- glycan array binding signal (z-score) [9]: -0.05
- glycan array binding signal (z-score) [10]: -0.39
- glycan array binding signal (z-score) [11]: 2.54
- glycan array binding signal (z-score) [12]: -0.27
- glycan array binding signal (z-score) [13]: -0.245
- glycan array binding signal (z-score) [14]: -0.526
- glycan array binding signal (z-score) [15]: -0.428
- glycan array binding signal (z-score) [16]: -0.719
- glycan array binding signal (z-score) [17]: -0.593
- glycan array binding signal (z-score) [18]: -0.101
- glycan array binding signal (z-score) [19]: -0.716
- glycan array binding signal (z-score) [20]: 11.9
- glycan array binding signal (z-score) [21]: -0.513
- glycan array binding signal (z-score) [22]: -0.721
- glycan array binding signal (z-score) [23]: 2.54
- glycan array binding signal (z-score) [24]: -0.451
- glycan array binding signal (z-score) [25]: -0.538
- glycan array binding signal (z-score) [26]: -0.701
- glycan array binding signal (z-score) [27]: -0.719
- glycan array binding signal (z-score) [28]: -0.419
- glycan array binding signal (z-score) [29]: 0.459
- glycan array binding signal (z-score) [30]: -0.692
- glycan array binding signal (z-score) [31]: -0.524
- glycan array binding signal (z-score) [32]: -0.719
